High-throughput results: PubChem, several laboratories
Only some compounds are listed: those with a hit (about 5% of all), similar ones and a draw of the others.
SENP8 block-1: human SENP8 protease inhibitors, primary screen, biochemical, fluorescence, Nedd8 protein substrate, uHTS. Sentrin-specific protease 8 (Homo sapiens), Q96LD8. recombinant SENP8. inhibition, % at 20 µM. 0.64% of 360,000 active; in the data active = inhibition mostly above about 40%, no sharp cut-off; inactive = mostly below about 27%
Target sequence (Q96LD8 whole entry, looked up): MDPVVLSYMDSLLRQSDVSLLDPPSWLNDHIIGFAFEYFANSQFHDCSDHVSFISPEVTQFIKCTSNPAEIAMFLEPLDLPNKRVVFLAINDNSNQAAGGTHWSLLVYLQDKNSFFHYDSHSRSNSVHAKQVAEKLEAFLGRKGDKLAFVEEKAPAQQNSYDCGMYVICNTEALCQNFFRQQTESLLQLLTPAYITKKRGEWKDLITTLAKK
SENP6 block: SENP6 protease inhibitors, primary screen, biochemical, luminescence, uHTS; AID 2599, 2010; Recombinant SENP6 catalytic domain, aminoluciferin luminescence; Sentrin-specific protease 6 (Homo sapiens), Q9GZR1; 1.8% of 330,000 active; inhibition, % at 10 µM;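 active = inhibition above about 50% at the single tested dose, limit read from the data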
AHR act: AHR activators, primary screen, cell-based, luminescence, luciferase reporter, human. AHR-responsive luciferase reporter cells. 2.5% of 320,000 active. activation, % at 5 µM; in the data active = activation above about 47%
SENP8 block-2: SENP8 protease inhibitors, primary screen, biochemical, luminescence | Sentrin-specific protease 8 (Homo sapiens), Q96LD8 | purified SENP8, Z-RLRGG-aminoluciferin cleavage | inhibition, % at 10 µM | 1.2% of 330,000 active | AID 2540, 2010; in the data active = inhibition above about 50%
SENP7 block: SENP7 protease inhibitors, primary screen, biochemical, luminescence, uHTS | Sentrin-specific protease 7 (Homo sapiens), Q9BQF6 | recombinant SENP7, Z-RLRGG-aminoluciferin luminescence, 40 min | 1.5% of 330,000 active | inhibition, % at 5 µM;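 active = inhibition above about 50% at the single test dose, limit read from the data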
EBI2 block: EBI2 receptor antagonists, beta-arrestin recruitment, primary screen, cell-based, luminescence, 7a,25-OHC stimulation, uHTS; G-protein coupled receptor 183 (Homo sapiens), P32249; 7a,25-OHC stimulated; inhibition, % at 5 µM; 0.81% of 360,000 active; in the data active = inhibition above about 38%;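 note: enzyme fragment complementation signal reports receptor beta-arrestin coupling in cells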
Target sequence (P32249 whole entry, looked up, the tested form may be a part): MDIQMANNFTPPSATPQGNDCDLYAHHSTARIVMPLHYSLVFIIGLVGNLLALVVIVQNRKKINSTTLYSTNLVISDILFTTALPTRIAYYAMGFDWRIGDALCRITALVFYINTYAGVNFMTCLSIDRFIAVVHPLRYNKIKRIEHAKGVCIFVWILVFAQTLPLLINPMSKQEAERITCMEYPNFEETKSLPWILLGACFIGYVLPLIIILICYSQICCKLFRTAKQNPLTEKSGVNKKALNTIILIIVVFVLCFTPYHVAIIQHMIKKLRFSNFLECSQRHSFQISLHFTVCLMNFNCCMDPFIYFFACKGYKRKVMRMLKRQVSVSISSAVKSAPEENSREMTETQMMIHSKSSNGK
SENP8 confirm: SENP8 protease inhibitors, retest, confirmation, biochemical, luminescence, single concentration. shares compounds with SENP7 block. Recombinant SENP8, Z-RLRGG-aminoluciferin luminescence, 60 min. inhibition, % at 12.5 µM. 40% of 6,200 active. AID 488912, 2010;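 active = mean inhibition across replicates above about 50%, limit read from the data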
SENP6 confirm: SENP6 protease inhibitors, confirmation, biochemical, luminescence, single concentration; shares compounds with SENP7 block; recombinant SENP6, Z-RLRGG-aminoluciferin luminescence; inhibition, % at 12.5 µM; 58% of 6,200 active; AID 488915, 2010
SENP7 conf: SENP7 protease inhibitors, retest, confirmation, biochemical, luminescence, single concentration; 69% of 6,200 active; recombinant SENP7, Z-RLRGG-aminoluciferin luminescence, 40 min; AID 488917, 2010; inhibition, % at 12.5 µM; shares compounds with SENP7 block
Casp3 SENP sel: caspase-3 protease inhibitors, confirmation, selectivity assay for SENP inhibitor project, biochemical, single concentration; shares compounds with SENP7 block; purified caspase-3, Z-DEVD-aminoluciferin luminescence, 60 min; inhibition, % at 12.5 µM; 60% of 6,200 active; AID 488918, 2010;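 active = mean inhibition above about 50%, limit read from the data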
SENP luc ctr: interferes with luciferase luminescence in SENP counter-screen. shares compounds with SENP7 block. Pre-incubated SENP8/Z-RLRGG-aminoluciferin, luciferase luminescence interference. inhibition, % at 12.5 µM. 39% of 6,200 active. AID 488919;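 active = mean inhibition above about 50% when retested at one dose, limit read from the data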
Large screens that a line does not name were inactive (follow-up assays come after a bar, where shown).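 Rule for the calls, unless noted: active = mean inhibition above about 50% in the one-dose retest (limit read from the data); inactive = the rest.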

COc1ccc(C)c2sc(=NC(=O)c3ccccc3)n(C)c12	SENP7 block 99 | SENP8 confirm inactive | SENP6 confirm 78 | SENP7 conf 85 | Casp3 SENP sel 90 | SENP luc ctr inactive
Cc1cccc(NC(=O)c2cnc3sccn3c2=O)c1C	none (no result: AHR act)
Cc1ccccc1C1CC(=O)c2ccccc2C1C (stereo unspecified)	none (no result: SENP6 block, AHR act, SENP8 block-2, SENP7 block)
COc1cc(/C=C/c2nc3ccccc3c(=O)[nH]2)cc(Br)c1O	none
Cc1nccc(-c2cc(-c3ccc(Cl)cc3Cl)no2)n1	SENP6 block 89.0, SENP8 block-2 83.5, SENP7 block 88.5 | SENP8 confirm 73.2 | SENP6 confirm 77.1 | SENP7 conf 94.4 | Casp3 SENP sel 84.3 | SENP luc ctr inactive
Cc1ccn2c(CC(C)(C)C)c(-c3ccc(F)cc3)nc2c1	none (no result: SENP6 block, AHR act, SENP8 block-2, SENP7 block)
CCn1c2ccccc2c2cc(NC(=O)c3ccc(C)c([N+](=O)[O-])c3)ccc21	none
O=C(CCCc1ccccc1)c1ccccc1	SENP6 block 79.8, SENP8 block-2 59.1, SENP7 block 60.0 | SENP8 confirm inactive | SENP6 confirm inactive | SENP7 conf 86.1 | Casp3 SENP sel inactive | SENP luc ctr inactive
O=C(CCCc1ccccc1)Nc1cccc(C(=O)O)c1	SENP6 block 88.8, SENP8 block-2 81.9, SENP7 block 92.8 | SENP8 confirm 92.7 | SENP6 confirm 92.6 | SENP7 conf 100.0 | Casp3 SENP sel inactive | SENP luc ctr 92.0
CC1=NN(C(N)=S)C(=O)C1N=Nc1cccc(C)c1 (stereo unspecified)	AHR act 64, SENP8 block-2 60, SENP7 block 54 | SENP8 confirm inactive | SENP6 confirm inactive | SENP7 conf inactive | Casp3 SENP sel inactive | SENP luc ctr inactive
COc1ccc(C)cc1NC(=O)C1CCCN(S(=O)(=O)c2cccnc2)C1 (stereo unspecified)	SENP8 block-2 60.0 | SENP8 confirm inactive | SENP6 confirm inactive | SENP7 conf inactive | Casp3 SENP sel inactive | SENP luc ctr inactive
CCCCNC(=O)C(NC(=O)c1ccc(=O)[nH]c1)C(=O)c1ccccc1 (stereo unspecified)	none (no result: SENP6 block, AHR act, SENP8 block-2, SENP7 block)
CN(C)c1ccc(/C=N/NC(=O)c2ccccn2)cc1	SENP6 block 80.1, SENP8 block-2 76.1, SENP7 block 91.0 | SENP8 confirm inactive | SENP6 confirm 85.4 | SENP7 conf 98.5 | Casp3 SENP sel 95.1 | SENP luc ctr 65.7
COc1cccc(N(C(=O)CNC(=O)c2ccco2)C(C(=O)NC2CCCC2)c2ccco2)c1 (stereo unspecified)	none
O=C(O)c1ccc(COc2ccccc2Cl)cc1	SENP6 block 72, SENP8 block-2 57 | SENP8 confirm inactive | SENP6 confirm 66 | SENP7 conf 91 | Casp3 SENP sel 85 | SENP luc ctr 70
CCSc1nsc(NC(=O)Nc2ccc(F)cc2F)n1	SENP6 block 52 | SENP8 confirm inactive | SENP6 confirm inactive | SENP7 conf 65 | Casp3 SENP sel inactive | SENP luc ctr inactive
COc1cc(NC(=O)n2ncc3cc(Cl)ccc32)cc(OC)c1	SENP8 block-2 54 | SENP8 confirm inactive | SENP6 confirm inactive | SENP7 conf inactive | Casp3 SENP sel inactive | SENP luc ctr inactive
COc1ccc(-c2cc(C(=O)Nc3cccc(Cl)c3)no2)cc1	SENP7 block 78 | SENP8 confirm inactive | SENP6 confirm inactive | SENP7 conf inactive | Casp3 SENP sel inactive | SENP luc ctr inactive
CN(CC(=O)Nc1ccc(Cl)c(C(F)(F)F)c1)C(=O)C1CCC1	none
O=C(Nc1nc2ccc(F)cc2s1)C1=NN(c2ccccc2)C(=O)CC1	SENP6 block 55.4 | SENP8 confirm inactive | SENP6 confirm inactive | SENP7 conf inactive | Casp3 SENP sel inactive | SENP luc ctr inactive
O=C(c1ccccc1)c1ccc2c(c1)OCCCO2	SENP7 block 62.0 | SENP8 confirm inactive | SENP6 confirm inactive | SENP7 conf 74.7 | Casp3 SENP sel 53.8 | SENP luc ctr 55.0
COc1ccc(C(=O)NC(=O)Nc2cc(C)ccn2)cc1	SENP6 block 83, SENP8 block-2 79 | SENP8 confirm 78 | SENP6 confirm 78 | SENP7 conf 94 | Casp3 SENP sel 92 | SENP luc ctr 68
CCCCn1nnnc1C(c1ccccc1)N1CCN(c2ccccn2)CC1 (stereo unspecified)	none (no result: SENP6 block, AHR act, SENP8 block-2, SENP7 block)
Cc1ccc(S(=O)(=O)NCCC(=O)N2CCCCCCC2)cc1C	none
Cn1sc(NC(=O)c2cccc(Cl)c2)nc1=O	SENP6 block 69, SENP8 block-2 65, SENP7 block 70 | SENP8 confirm inactive | SENP6 confirm 72 | SENP7 conf 92 | Casp3 SENP sel 82 | SENP luc ctr 72
c1ccc(OCc2nn3c(Cn4nnc5ccccc54)nnc3s2)cc1	none
O=c1[nH]c(/C=C/c2ccccc2Cl)nc2ccccc12	SENP6 block 77, SENP8 block-2 76, SENP7 block 94 | SENP8 confirm inactive | SENP6 confirm inactive | SENP7 conf 60 | Casp3 SENP sel inactive | SENP luc ctr inactive
O=C(CCCC(=O)c1ccc(O)cc1)c1ccc(O)cc1	SENP6 block 93.0, SENP8 block-2 88.6, SENP7 block 73.8 | SENP8 confirm 91.5 | SENP6 confirm 91.5 | SENP7 conf 100.7 | Casp3 SENP sel 92.4 | SENP luc ctr 91.5
CC(CCN1C(N(C)C)=NC[C@@H]1C)c1ccccc1 (stereo partly specified)	none
CC(C)Cc1cc(C(=O)Nc2cccnc2)no1	SENP7 block 52 | SENP8 confirm inactive | SENP6 confirm inactive | SENP7 conf 76 | Casp3 SENP sel 79 | SENP luc ctr 55
CCCC(C)NNC(=O)c1cc2ccccc2[nH]1 (stereo unspecified)	none
